The campaign covered roughly 1,300 compounds. About 460 (35%) were called active. Another 39% or so got no clear call; they are omitted. The list shows a part of the results. A number with no mark means an inactive call. The call rests on the fitted dose curve; in most records, active means well fitted inhibition curve with a large enough effect; inconclusive means small, poorly fitted or top-dose-only effect; inactive means flat fitted curve, though single readings scatter.
Potency means the concentration at half of the fitted maximal effect.

Protein phosphatase EYA2 (Homo sapiens), sequence (O00167 whole entry, looked up): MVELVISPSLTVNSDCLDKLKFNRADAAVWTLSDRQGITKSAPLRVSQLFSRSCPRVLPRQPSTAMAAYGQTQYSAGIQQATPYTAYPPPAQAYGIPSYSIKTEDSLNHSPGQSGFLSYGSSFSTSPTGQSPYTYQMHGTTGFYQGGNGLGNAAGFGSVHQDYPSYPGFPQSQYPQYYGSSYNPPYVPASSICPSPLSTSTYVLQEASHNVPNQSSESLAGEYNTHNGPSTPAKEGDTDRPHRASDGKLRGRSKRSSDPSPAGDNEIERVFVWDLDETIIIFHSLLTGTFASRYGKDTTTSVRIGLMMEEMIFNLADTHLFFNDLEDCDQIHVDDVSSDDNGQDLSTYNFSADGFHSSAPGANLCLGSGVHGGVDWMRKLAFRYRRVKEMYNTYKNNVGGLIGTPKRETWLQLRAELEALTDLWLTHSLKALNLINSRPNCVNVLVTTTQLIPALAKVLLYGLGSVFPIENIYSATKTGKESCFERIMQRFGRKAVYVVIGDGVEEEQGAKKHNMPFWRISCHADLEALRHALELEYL

This assay addresses Protein phosphatase EYA2 (Homo sapiens) (UniProt O00167). Kind of assay: qHTS for Inhibitors of the Phosphatase Activity of Eya2: Confirmatory Assay for Cherry-picked Compounds. Further: nearly all actives have a fitted effect of over 65% in size.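 On activity change, negative = inhibition: 0% = DMSO wells and -100% = EGTA control giving full inhibition.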 Particulars: purified EYA2 phosphatase activity, qHTS confirmation; series mostly up to 46.1 µM; activity change, negative = inhibition: at the top concentration. The essentials:
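Eya2 (0.2 uM working solution) preincubated 10 min at room temperature with compound in pH 7.5 HEPES buffer with MgCl2, BSA, DTT. OMFP added (50 uM working solution), 10 min more; fluorescence 485/525 nm, normalized to EGTA and DMSO.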
For orientation: In qHTS, concentration-response curves come from the screen itself.
In the case of `CC1=CC(C)(C)Nc2ccc(OC(=O)CN3C(=O)c4ccccc4C3=O)cc21`, the “activity change, negative = inhibition” value was -11.5%.
Turning to `O=C(Nc1ccccc1)C(Cl)C(=O)c1ccccc1` (stereo not drawn), the “activity change, negative = inhibition” value was -13.8%.
Turning to `O=C1C(Nc2cccc(O)c2)=C(N2CCCCC2)C(=O)c2ccccc21`, the Potency is 15.1 µM (active).
As for `COc1cc(NC(=O)c2ccc(S(=O)(=O)N(C)c3ccccc3)cc2)cc(OC)c1`, the “activity change, negative = inhibition” value was -25%.
As for `COc1ccc(Nc2cc3n(c(=O)n2)CCc2cc(OC)c(OC)cc2-3)c(C)c1`, the Potency is 15.1 µM (active).
For `Cc1nn(-c2ccccc2)c2c1C(c1cccnc1)N1C=C(S(=O)(=O)N3CCCCC3)C=CC1=N2` (stereo not drawn), the “activity change, negative = inhibition” value was -26.3%.
Still for that read-out and setting: the figure for `Cc1ccc(-c2csc(N3CCN(CCCn4c(C(F)(F)F)nc5ccccc54)CC3)n2)cc1` is -22.1%; for `O=C(CCN1C(=O)/C(=C\C=C\c2ccccc2)SC1=S)Nc1ccc(C(=O)O)cc1` it is -25.3%.
With `O=S(=O)(Nc1nnc(-c2ccccc2)s1)c1ccc(Cl)cc1`, the Potency was 15.1 µM (active).
Consider `Cn1c(N)c(C(=O)CSc2nnc(NC3CCCCC3)s2)c(=O)n(C)c1=O`, for which the “activity change, negative = inhibition” value was -28.7%.
Still for that read-out and setting: to `CC(=O)Oc1ccc(N2C(=O)c3cccc4c([N+](=O)[O-])ccc(c34)C2=O)cc1` belongs -22.5%.
Turning to `CN(C)c1ccc(/C=C2\CCc3cc(N)ccc32)cc1`, the Potency was 8.49 µM (active).
In the case of `c1ccc(-c2ccc(C3=Nn4c(nnc4-c4cc(-c5ccccc5)n[nH]4)SC3)cc2)cc1`, the “activity change, negative = inhibition” value was -22.5%.
On to `CCOc1ccc2ccccc2c1C(=O)N[C@@H]1C(=O)N2[C@@H]1SC(C)(C)[C@@H]2C(=O)O`, for which the “activity change, negative = inhibition” value is -15.5%.
Consider `O=C(CSc1nnc(CNC(=O)c2ccccc2)o1)Nc1nccs1`, for which the “activity change, negative = inhibition” value is -23.7%.
The same measure, in the same setting: the figure for `O=S(=O)(c1ccc(Cl)s1)N1CCc2ccccc2C1` is 43.7%.
As to `Cc1ccc(Nc2nnc(SCC(=O)c3c(N)n(C4CC4)c(=O)[nH]c3=O)s2)cc1C`, the “activity change, negative = inhibition” value was -26.1%.
`O=C(Nc1cc([N+](=O)[O-])ccc1O)c1cccc(C(=O)Nc2cc([N+](=O)[O-])ccc2O)c1`: the Potency is 3.79 µM (active).
As for `Cc1cc(Nc2ccc([N+](=O)[O-])cc2)c2ccccc2n1`, the “activity change, negative = inhibition” value is -15.4%.
As to `CN(C)S(=O)(=O)n1cnc2ccccc21`, the “activity change, negative = inhibition” value is -1.26%.
Consider `CC(=O)NC(c1ccc(Cl)cc1)c1ccc2cccnc2c1O` (stereo not drawn), for which the Potency was 2.13 µM (active).
Consider `C1=Cc2ccccc2/C1=C\c1cc[cH-]c1.[Fe+2].c1cc[cH-]c1`, for which the Potency was 10.7 µM (active).
For the compound `CCCSC1=N/C(=C\C=C\c2ccco2)C(=O)S1`, the Potency is 9.53 µM (active).
As to `CNc1ccc(C=C2c3ccccc3-c3ccccc32)cc1`, the Potency was 12 µM (active).
With `CCOC(=O)N1CCC(NC(=O)c2cc3c(-c4ccccc4F)nn(C)c3s2)CC1`, the “activity change, negative = inhibition” value is -14.8%.
In the case of `COc1ccc(C(=O)N2CCOCC2)cc1S(=O)(=O)N1CCCc2ccccc21`, the “activity change, negative = inhibition” value is -12.4%.
Take `COc1ccccc1N1CCN(/N=C/C=C\c2ccccc2[N+](=O)[O-])CC1`: the Potency was 15.1 µM (active).
As to `CCOC(=O)Cc1nnc(NC(=O)C(CC)Sc2nnc3c4ccccc4n(C)c3n2)s1` (stereo not drawn), the Potency was 16.9 µM (active).
Consider `Brc1ccc(CSc2ccc3nnc(-c4ccccn4)n3n2)cc1`, for which the Potency was 19 µM (active).
`Cc1ccc(Nc2nc(-c3cccnc3)nc3ccccc23)cc1`: the “activity change, negative = inhibition” value is -29.8%.
Consider `COc1cc(OC)c(OC)cc1CCC(C)NCCC(c1ccccc1)c1ccccc1` (stereo not drawn), for which the Potency is 8.49 µM (active).
Same read-out and setting: to `CN(C)c1ccc(/C=C2\C=Cc3ccccc32)c(Cl)c1` belongs 6.75 µM (active).
As for `COc1cccc2c1C(=O)/C(=C/c1ccc(N(C)C)cc1)C2`, the Potency was 4.26 µM (active).
As to `CCN(CC)S(=O)(=O)c1cc(OC)ccc1N=Nc1ccc(O)c2ncccc12`, the Potency is 1.35 µM (active).
Take `Cc1[nH]n(-c2cccc3ccccc23)c(=O)c1C=Nc1ccc2[nH]c(=O)[nH]c2c1`: the Potency was 7.57 µM (active).
Still for that read-out and setting: the figure for `CCN(CC)c1ccc(/C=N/N2CCN(Cc3ccccc3Cl)CC2)cc1` is 7.57 µM (active).
Take `CC(=O)c1ccc(OC(=O)/C=C/c2ccccc2)cc1`: the Potency is 4.26 µM (active).
Turning to `COc1ccc([C@H]2CC(=O)C=C(c3ccnc4ccc(Cl)cc34)C2)cc1`, the “activity change, negative = inhibition” value was -22.9%.
On to `O=C(Nc1nc(-c2ccccn2)cs1)c1cccc(S(=O)(=O)N2CCOCC2)c1`, for which the Potency is 1.51 µM (active).
For `COc1ccc(N(CC(=O)N2CCCCC2)S(=O)(=O)c2c(C)nn(C)c2C)cc1`, the “activity change, negative = inhibition” value was -2.46%.
With `COc1ccc2c(c1)C=C/C2=C\c1ccc(N(C)C)cc1`, the Potency was 5.36 µM (active).
In the case of `Cc1ccc(NC(=O)c2cc3c(CO)cnc(C)c3oc2=Nc2cccc(C(N)=O)c2)cc1`, the “activity change, negative = inhibition” value was -28.9%.
Turning to `COc1ccc2[nH]cc(CCn3ccc(O)c(C/C=C/c4ccccc4)c3=O)c2c1`, the Potency is 21.3 µM (active).
`CC(=O)Oc1cccc(C(=O)Nc2cccc(C(=O)Nc3ccccc3C(=O)O)c2)c1`: the Potency is 15.1 µM (active).
For `CCc1nnc(NS(=O)(=O)c2ccc(NCc3cc(Cl)cc(Cl)c3O)cc2)s1`, the Potency was 2.39 µM (active).
For `CS(=O)(=O)c1ccc(C(=O)Nc2nc(-c3ccco3)c(-c3ccco3)s2)cc1`, the Potency is 12 µM (active).
Consider `COc1ccc(C(=O)CC(=O)Nc2ccc([N+](=O)[O-])cc2)cc1`, for which the “activity change, negative = inhibition” value is -14.9%.
In the case of `Cn1c(=O)c(N)c2c3c(c(Br)ccc31)C(=O)c1ccccc1-2`, the Potency was 6.01 µM (active).
Turning to `O=C(CCS(=O)(=O)c1ccc(Br)cc1)N1CCCCCC1`, the “activity change, negative = inhibition” value is -25.4%.
On to `COC(=O)c1ccccc1NC1=C/C(=N\S(=O)(=O)c2cccs2)c2ccccc2C1=O`, for which the Potency is 1.69 µM (active).
For `Cc1cc(C)c(C#N)c(Sc2nnnn2-c2ccccc2)n1`, the “activity change, negative = inhibition” value was -3.69%.
Consider `O=C1c2cccc3cccc(c23)C(=O)N1CCCN1CCN(c2ccc(F)cc2)CC1`, for which the Potency is 15.1 µM (active).
For `COc1ccc(/C=C/C(=O)Nc2ccc3nc4n(c(=O)c3c2)CCCC4)cc1`, the “activity change, negative = inhibition” value is -23.1%.
Consider `Cc1ccc(NC(=O)CSc2cccc3cccnc23)c(C)c1`, for which the Potency is 5.36 µM (active).
For the compound `Cc1c(CC(=O)NCC(=O)O)c(=O)oc2cc3occ(-c4ccccc4)c3cc12`, the Potency is 16.9 µM (active).
Regarding `CCN(CC)c1ccc(/C=C2\C=Cc3ccccc32)cc1`, the Potency was 6.75 µM (active).
Same read-out and setting: the figure for `O=C(/C=C\c1ccccc1)Oc1cccc2cccnc12` is 7.57 µM (active).
Take `Cc1ccc(NC(=O)c2ccc3c(c2)OCO3)cc1S(=O)(=O)N1CCOCC1`: the Potency is 9.53 µM (active).
On to `COc1cc(/C=C2\C(C)=C(C#N)c3nc(N)c(C#N)c(C)c32)ccc1OCC(=O)O`, for which the Potency was 16.9 µM (active).
Regarding `C/C(=C1/C=Nc2ccccc21)c1ccc(N(C)C)cc1`, the Potency is 19 µM (active).
On the same count and under the same terms, to `O=C(NCCCO)c1ccc2nc(-c3ccco3)c(-c3ccco3)nc2c1` belongs 9.53 µM (active).
With `Cc1cc(C(=O)c2ccccc2)cc(C)c1O`, the Potency was 1.9 µM (active).
On to `O=C(Cc1cccs1)Nc1ccc2c(c1)C(=O)OC2`, for which the “activity change, negative = inhibition” value is -9.15%.
Same read-out and setting: to `O=C1c2ccccc2C(=O)N1CCCc1cn(C[C@H]2CC[C@@H]([C@@H]3CC[C@H](Cn4cc(CCCN5C(=O)c6ccccc6C5=O)nn4)O3)O2)nn1` belongs -2.94%.
Consider `O=C(O)C(Cc1ccccc1)N1C(=O)/C(=C/C=C/c2ccco2)SC1=S` (stereo not drawn), for which the Potency was 6.75 µM (active).
`COc1cc(NC(=O)c2cccs2)c(OC)cc1NC(=O)Cc1ccccc1`: the Potency was 10.7 µM (active).
As to `COc1ccc(NC(=O)c2[nH]c(C)c(C(C)=O)c2C)cc1Cl`, the “activity change, negative = inhibition” value was -25.3%.
Regarding `Nc1n[nH]c2cc(=O)n(-c3ccc(Cl)cc3)nc12`, the “activity change, negative = inhibition” value is -21.2%.
Regarding `O=S(=O)(Nc1cccc(-c2cn3cccnc3n2)c1)c1ccc(F)cc1`, the Potency is 13.5 µM (active).
As to `COc1ccccc1Nc1cc(C)nc2c(C)ccc([N+](=O)[O-])c12`, the Potency was 19 µM (active).
On the same count and under the same terms, the figure for `O=C(N[C@@H]1CC[C@H](CCn2cc(-c3ccccn3)nn2)O[C@@H]1CO)c1ccncc1` is 19 µM (active).
Consider `Cc1ccc(NC(=O)c2[nH]cnc2C(=O)NN)cc1`, for which the Potency was 15.1 µM (active).
As for `NC(N)=Nc1nc2cc([N+](=O)[O-])ccc2o1`, the “activity change, negative = inhibition” value is -25%.

The values above are taken from PubChem BioAssay AID720540 (National Center for Advancing Translational Sciences (NCATS), 2013).
